Among the data in PubChem BioAssay (NCI) are growth values, retold here.

The panel holds about 83,000 compounds, 20% with a hit somewhere; the sample as a whole holds those more often.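 For each line, cells grew in 96-well plates with the test compound present at a single concentration for 48 hours.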 Unmarked numbers belong to inactive results. Activity calls are given as the source filed them. The calls were made as follows: active = growth percent below 10; inactive = the rest.

Some test systems named below: NCI-H23 lung; NCI-H226 lung; NCI-H322M lung; HOP-62 NSCLC; NCI-H460 lung; 786-0 renal; DU-145 prostate; MDA-MB-231 breast; SF-268 CNS; SNB-19 CNS; UACC-62 melanoma; SK-MEL-28 melanoma; SN12C renal; UO-31 renal; OVCAR-5 ovarian; OVCAR-3 ovarian; NCI/ADR-RES ovarian; MDA-MB-435 melanoma; MCF7 breast; KM12 colon.
Common to all, as to assay: NCI-60 one-dose screen, 48 h (100 = growth as untreated, 0 = no growth, -100 = all killed)
Details in all cases: 10 µM unless noted

As to `N#C[Se]CCCNS(=O)(=O)C1CC2C=CC1C2` (centres undefined), the growth in the assay on NCI-H23 lung is -37.5% (active); with NCI-H226 lung it was -66.5% (active); with NCI-H322M lung it was -19.9% (active); in the assay on HOP-62 NSCLC, -71.6% (active); in the assay with NCI-H460 lung, -18.3% (active); with 786-0 renal, -87.4% (active). For the same compound, the growth is -68% (active) in the assay with DU-145 prostate; -71.8% (active) in the assay on MDA-MB-231 breast; -55.7% (active) in the assay on SF-268 CNS; -42.3% (active) in the assay with SNB-19 CNS; -54.1% (active) in the assay on UACC-62 melanoma; -15.3% (active) in the assay on SK-MEL-28 melanoma. Further, the growth with SN12C renal is -25.6% (active); in the assay on UO-31 renal it was -98.7% (active); in the assay with OVCAR-5 ovarian, 4.98% (active); in the assay with OVCAR-3 ovarian it was -63.6% (active); with NCI/ADR-RES ovarian, -3.8% (active); in the assay on MDA-MB-435 melanoma it was -41.2% (active). Besides, the growth with MCF7 breast was 2.16% (active); with KM12 colon, -5.35% (active).

Regarding `COP(=S)(OC)Oc1ccc(SC)c(C)c1`, the growth was 97.7% in the assay on NCI-H23 lung; 85.6% in the assay with NCI-H226 lung; 108% in the assay on NCI-H322M lung; 95.4% with HOP-62 NSCLC; 110% in the assay with NCI-H460 lung; 104% in the assay on 786-0 renal. The growth in the assay on DU-145 prostate was 111%; with MDA-MB-231 breast it was 113%; in the assay with SF-268 CNS, 110%; in the assay on SNB-19 CNS, 109%; in the assay on UACC-62 melanoma it was 95.5%; in the assay with SK-MEL-28 melanoma, 115%. Further, the growth is 100% with SN12C renal; 80.2% with UO-31 renal; 93.2% in the assay on OVCAR-5 ovarian; 104% in the assay on OVCAR-3 ovarian; 100% with NCI/ADR-RES ovarian; 100% in the assay with MDA-MB-435 melanoma. For the same compound, the figures for the growth in the assay on MCF7 breast and in the assay on KM12 colon were 113% and 105%, respectively.

Consider `c1ccc(CCN2CCCCC2Cc2ccccc2)cc1` (centres undefined), for which the growth in the assay with NCI-H23 lung is 86.2%; in the assay with NCI-H226 lung, 102%; in the assay on NCI-H322M lung, 78.5%; in the assay with HOP-62 NSCLC it was 97.2%; in the assay on NCI-H460 lung it was 116%; in the assay on 786-0 renal it was 102%. Besides, the growth is 96.4% with MDA-MB-231 breast; 99.4% in the assay with SF-268 CNS; 111% in the assay with SNB-19 CNS; 92.4% with UACC-62 melanoma; 97.5% in the assay with SK-MEL-28 melanoma; 99.2% with SN12C renal. Moreover, the growth in the assay with UO-31 renal was 74.7%; in the assay with OVCAR-5 ovarian, 83%; with OVCAR-3 ovarian, 103%; in the assay with NCI/ADR-RES ovarian it was 87.8%; in the assay on MDA-MB-435 melanoma, 118%; in the assay on MCF7 breast, 96.1%. The growth in the assay on KM12 colon is 103%.
